# Bioassay records deposited in PubChem by National Center for Advancing Translational Sciences (NCATS).
# Rows were chosen to be rich in hits. Some 2.8% of all compounds tested hit in one or more screens of this group.
# HTT aggregate – qHTS Multiplex Assay to Identify Dual Action Probes in a Cell Model of Huntington: Aggregate Formation (GFP); PC12 HttQ103-GFP aggregates, Acumen cytometry, 40 h; Potency, µM (top dose mostly 46.1 µM), without a hit: at the top dose activity change, negative = inhibition, actives largely listed as inhibitors; actives 1.1% (n = 220,000); AID 1688, 2009; also: % is scaled to controls: 0 for no effect and ±100 for the full control effect; nearly all actives have a fitted effect of over 60% in size
#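 Inducible Q103 Huntingtin exon 1–GFP PC12 line, 1500 cells/well in phenol red free DMEM with 5% equine and 5% calf serum. Tebufenozide 100 nM induced expression; compounds titrated; aggregates quantified by cytometry.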
# HTT cytoprotect – qHTS Multiplex Assay to Identify Dual Action Probes in a Cell Model of Huntington: Cytoprotection (ATP) | PC12 HTT-Q103 induced, cytoprotection, ATP luminescence, 40 h | Potency, µM (top dose mostly 56.4 µM), inactives show cytoprotection (ATP increase), hits mostly activators | actives 0.14% (n = 230,000); also: % of control where 0% means no effect; nearly all actives have a fitted effect of over 45% in size
#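 Compounds added alongside 100 nM tebufenozide, which induces toxic Q103 huntingtin exon 1-GFP in stable PC12 cells; surviving cells quantified by luminescent ATP measurement. Medium: phenol red-free DMEM, 5% equine and 5% calf serum.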
# ATXN2 expr inh – Primary qHTS for Inhibitors of ATXN expression. HEK-293 ATXN2-luciferase reporter, luminescence, 24 h. Potency, µM (series often up to 57 µM), for inactives: at the highest dose activity change, negative = inhibition, hits mostly inhibitors. actives 0.72% (n = 360,000); also: % is scaled to controls: 0 for no effect and ±100 for the full control effect; nearly all actives have a fitted effect of over 55% in size
#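 qHTS (up to 57 uM final) was run with 24 h compound exposure of reporter cells at 37 °C. Each well was multiplexed: SteadyGlo luminescence measured ATXN2-luciferase expression after a fluorogenic Gly-Phe-AFC viability readout (25 uM final).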
# TGFb inhibitor – qHTS for Inhibitors of TGF-b; HepG2 CAGA-GFP TGF-b/SMAD3 reporter, GFP fluorescence, 18 h; TGF-beta stimulated, 500 pg/mL final; Potency, µM (highest dose often 46.1 µM), without a hit: top-dose activity, negative = inhibition, most hits filed as inhibitors; actives 1.2% (n = 410,000); AID 588855, 2011; also: % is scaled to controls: 0 for no effect and ±100 for the full control effect; nearly all actives have a fitted effect of over 65% in size
#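 Cell-based qHTS in HEPG2 carrying a CAGA-GFP Smad reporter; compounds added before 500 pg/mL final TGF-beta, 18 h incubation at 37 degrees C, GFP fluorescence quantified per cell by imaging cytometry.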
# HepG2 viability – qHTS for Inhibitors of TGF-b: Cytotox Counterscreen. HepG2 CAGA-GFP viability, ATP luminescence, 18 h. Potency, µM (titrated, usually from 46.1 µM), without a hit: at the highest dose activity change, negative = cytotoxicity, usual class: cytotoxic. actives 0.76% (n = 410,000). AID 588856, 2011
#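 CellTiter-Glo luminescence gave cytotoxicity after 18 hours at 37 degrees C. The cells were HepG2 CAGA-GFP in 1% FBS DMEM, stimulated with 500 pg/mL TGF-beta after compound addition. %Activity was normalised to no-cell wells (complete cell-killing) and DMSO (no toxicity), and curves were fitted and classified.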
# S2 tox – Viability Counterscreen for Primary qHTS for Inhibitors of ATXN expression; Potency, µM (highest dose often 56.7 µM), actives largely listed as cytotoxic; S2 cells (HEK-293 line with an ATXN2-luciferase reporter) viability, CellTiter-Fluor protease fluorescence, 24 h; AID 651635, 2014; actives 0.49% (n = 400,000); also: nearly all actives have a fitted effect of over 40% in size
# The depositor's hits bear a star; i = inactive; ? = inconclusive; · = no result given; ! = not confirmed by another sample; [ ] = dose if it differs, or a comment. Calls follow the shape of the dose curve; as a rule, active = well fitted curve in the direction sought with a large enough effect; inconclusive = small, poorly fitted or top-dose-only effect, or another doubt; inactive = no such curve, though single readings can be large; an effect the other way counts as inactive or inconclusive. Potency is read from the fitted curve at half-maximal effect.
SMILES,HTT aggregate,HTT cytoprotect,ATXN2 expr inh,TGFb inhibitor,HepG2 viability,S2 tox
Clc1cccc(Cl)c1CNC1CCCC1,0.11µM*,-8%,3%,-1%,-14%,i
CN1CC(=O)NC1=N,·,·,0%,·,·,i
CN(C)c1nc(Nc2ccc(F)cc2)nc(Oc2ccc(F)cc2)n1,·,·,·,?,-21%,i
Cc1ccc2c(c1)C/C(=C/c1ccc(N(C)C)cc1)C2=O,·,·,·,15%,-21%,·
CCOc1ccc(NC(=O)CN2CCCN(Cc3cc(C)ccc3C)S2(=O)=O)cc1,·,·,?,?,-17%,i
Cc1cnc(NC(=O)CCCc2nc3ccccc3s2)s1,13%[9.22 µM],-69%,2.5µM*,?,-4%,?
CCS(=O)(=O)Nc1ccc2[nH]c(O)c(C(=Nc3ccc(CN4CCCCC4)cc3)c3ccccc3)c2c1,·,·,7.7µM*,·,·,·
CC(C)=CCOc1ccc([C@@H]2COc3c(ccc4c3C=CC(C)(C)O4)C2)c(O)c1,·,·,?,13µM*,14µM*,25µM*
Cc1cc(C)n(-c2nnc(Nc3ccc(C)c(Cl)c3)c3ccccc23)n1,·,·,-5%,10µM*,-21%,i
COc1ccc(CCN2C(=O)CSC2=S)cc1OC,·,·,?,?,-58%,22µM*
Cc1nc([N+](=O)[O-])c(Sc2nc3ccc([N+](=O)[O-])cc3[nH]2)n1Cc1ccccc1,2%,?,-29%,-90%,10µM*,?
CCN(CC)c1ccc(NC(=O)CSc2nc(-c3cccs3)cc(C(F)(F)F)n2)cc1,·,·,4%,6%,-2%,i
C#CCN(C[C@@H]1[C@@H](OC(=O)NCc2ccco2)[C@@H](OC(=O)NCc2ccco2)Cn2c(=O)ccc(=O)n21)S(=O)(=O)c1ccc(C)cc1,·,·,14µM*,?,-34%,25µM*
c1ccc2sc(N3CCCCC3)nc2c1,·,·,48%,8%,-21%,i
CCOc1ccccc1CNC(=O)C1CCN(c2nnc(C)c3c(C)n(-c4ccc(C)cc4)nc23)CC1,·,·,?,11µM*,10µM*!,·
CCCCC[C@H]1CN(Cc2ccccc2)C(=O)[C@@H]1CC(=O)NCc1ccccc1,·,·,?,18µM*,14µM*!,?
CC(C)(O)CCc1c(-c2ccc(O)cc2O)oc2c3c(cc(O)c2c1=O)OC(C)(C)C=C3,·,·,-10%,?,-103%,i
CC(=O)Nc1sc(N/N=C\c2ccc(O)cc2)nc1-c1cccs1,44%[9.22 µM],8%[10 µM],·,3%,-61%,i
Cc1ccccc1CN1[C@@H](Cc2ccccc2)COCCS1(=O)=O,·,·,-7%,?,6%,i
Cc1cc(Nc2cccc(F)c2)nc(NCc2ccccc2)n1,-30%,23%[10 µM],?,?,-80%,?
Cc1ccc2oc(-c3ccc(C)c(NC(=O)COc4ccccc4C)c3)nc2c1,·,·,·,8%,4%,·
COc1ccccc1CNC(=O)Nc1nc(C(N)Cc2ccc(Cl)cc2)cs1 (stereo unspecified),·,·,?,?,-97%,32µM*
COc1ccc(-c2nc(-c3ccc(NC(=O)c4ccc(Br)o4)cc3)no2)cc1OC,2%,-73%,?,?,-59%,18µM*
CCCCNC(=O)Cn1c(SCc2cccc(C)c2)nc2ccncc21,·,·,·,-3%,-11%,·
COc1ccc(NS(=O)(=O)c2cccc(NC(=O)c3ccc(Cl)nc3)c2)cc1,2.5µM*,14%[10 µM],-21%[11.3 µM],?,1%,i
Cc1ccccc1C(=O)N/N=C/c1ccccn1,-31%,-9%[10 µM],-20%,-7%,3%,i
C=CCSc1n[nH]c(-c2ccc(OCCCC)cc2)n1,-29%,-31%,?,?,-59%,28µM*
COc1cc(/C=C/C(=O)O[C@H]2CC[C@]34C[C@]35CC[C@]3(C)[C@@H]([C@H](C)CCC=C(C)C)CC[C@@]3(C)[C@@H]5CC[C@H]4C2(C)C)ccc1O,·,·,7%,·,·,i
CCC1Oc2ccc(C)cc2N(CC(=O)NC2CCCCC2)C1=O (stereo unspecified),·,·,4%,-1%,12%,i
